{"source": "ChEMBL document CHEMBL3988442", "about": "“University of Dundee, Small-Polar-MMV Screening Library” (2021)", "note": "Screen size: about 48,000 compounds; about 13,000 (27%) showed an effect of 50% or more. The list shows a part of the results.", "data": [{"system": "Wolbachia pipientis", "experiment": "Anti-Wolbachia Cell-Based Screen", "type": "functional", "parameters": "scale not given: in the data most compounds retested in dose-response had high values", "conditions": "5 µM", "units": {"Percent Effect": "%"}, "values": [{"smiles": "Cc1cccc(CN2C(=O)C[C@H]3[C@@H]2CCN3Cc2cccs2)n1.O=C(O)C(F)(F)F.O=C(O)C(F)(F)F", "Percent Effect": 4.955}, {"smiles": "Cc1cc(NCCc2c[nH]cn2)nc(-c2cccnc2)n1", "Percent Effect": 99.48}, {"smiles": "Cc1ccc(CN2C[C@@H]3CN(c4ncc(F)cn4)C[C@@H]3C2)cc1.O=C(O)C(F)(F)F", "Percent Effect": 6.106}, {"smiles": "CC(C)C(NC(=O)c1ccccc1)C(=O)N1CCC2(CC1)OCCO2", "note": "(stereo not given)", "Percent Effect": -14.78}, {"smiles": "O=C(O)C(F)(F)F.O=C(O)C(F)(F)F.O=C(O)C(F)(F)F.O=C(O)C(F)(F)F.c1cc(CN2C[C@@H]3OCCN(CCN4CCCC4)[C@@H]3C2)ccn1", "Percent Effect": 0.06106}, {"smiles": "CCOC(=O)N1CCC2(CCNC2)C1.Cl", "note": "(stereo not given)", "Percent Effect": -20.05}, {"smiles": "O=C(O)C(F)(F)F.O=C(O)C(F)(F)F.O=C1CO[C@@H]2CN(CC3CCOCC3)C[C@H]2N1Cc1ccncc1", "Percent Effect": 87.76}, {"smiles": "CCCN(CCN(C)C)C(=O)Cc1cn2ccsc2n1", "Percent Effect": -3.087}, {"smiles": "Cc1cccc(CN2CCO[C@H]3[C@H](Oc4ccccn4)CC[C@@H]32)n1.O=C(O)C(F)(F)F.O=C(O)C(F)(F)F.O=C(O)C(F)(F)F", "Percent Effect": -5.124}, {"smiles": "CN1CCN2C(=O)N(C3CCOCC3)C[C@H]2C1", "Percent Effect": -7.245}, {"smiles": "CCc1noc(CN2CCN(C(=O)Cc3ccc(F)cc3)CC2)n1", "Percent Effect": -6.192}, {"smiles": "CC[C@]12CN3C[C@](C)(CN(C1)C3c1[nH]c(=O)[nH]c(=O)c1C)C2=O", "note": "(stereo not given in full)", "Percent Effect": 105.1}, {"smiles": "Cl.NCC1(c2cccc(Br)c2)CCOCC1", "Percent Effect": -3.113}, {"smiles": "CC[C@H]1CN2CC[C@H]1C[C@@H]2CNCc1ccc(OC)cc1", "Percent Effect": -6.876}, {"smiles": "CC[C@H](C)[C@@H](CO)NC(C)Cc1ccc(C)cc1", "note": "(stereo not given in full)", "Percent Effect": 96.84}, {"smiles": "O=C(O)C(F)(F)F.O=C(O)C(F)(F)F.c1ccc(OCC2C[C@@H]3[C@@H](C2)OCCN3Cc2ccoc2)nc1", "note": "(stereo not given in full)", "Percent Effect": 92.52}, {"smiles": "CNc1ncccc1C(=O)N1CCC2(CCN(C)C2)CC1", "Percent Effect": -14.87}, {"smiles": "Cc1noc(C)c1CN1CCCC2(CCN(CC3CCCC3)C2)C1.O=C(O)C(F)(F)F", "note": "(stereo not given)", "Percent Effect": 102.6}, {"smiles": "O=C([C@@H]1CC[C@@H]2[C@@H](CCN2Cc2ccncc2)O1)N1CCCCO1", "Percent Effect": -7.886}, {"smiles": "Clc1cc(N2CCN3CCCCC3C2)nc2[nH]ccc12", "note": "(stereo not given)", "Percent Effect": 91.81}, {"smiles": "CC(C)CNC(=O)N1C[C@H]2CCN[C@H]2C1", "Percent Effect": -21.84}, {"smiles": "CC[C@H](C)[C@@H](CO)NC(C)Cc1ccc(Cl)cc1", "note": "(stereo not given in full)", "Percent Effect": 125.5}, {"smiles": "O=C(Cc1ccsc1)N1CCN(CCOc2ccccc2)CC1", "Percent Effect": -6.082}, {"smiles": "COCCNC(=O)C1(c2ccc(C)c(OC)c2)CCCC1", "Percent Effect": -0.08716}, {"smiles": "CNC(=O)c1ccc2c(c1)C1(CCN(CC(C)C)CC1)C(=O)N2.O=C(O)C(F)(F)F", "Percent Effect": -7.062}, {"smiles": "O=S1(=O)N(c2ccccc2)C[C@@H](O)[C@]12CCNC2", "Percent Effect": 103.1}, {"smiles": "COCCN1CCN(S(C)(=O)=O)Cc2cccnc21", "Percent Effect": 94.34}, {"smiles": "CC(C)NC(=O)CN1CCSC2(CCCCC2)C1", "Percent Effect": -91.97}, {"smiles": "O=C(O)C(F)(F)F.O=C(c1ccc[nH]1)N1CCC2(CCCN2Cc2cccnc2)CC1", "Percent Effect": -12.51}, {"smiles": "CCNCCc1nc2cc(F)ccc2[nH]1.Cl", "Percent Effect": -10.45}, {"smiles": "CCC/C=C/c1ccc(CN2CCN(C)CC2)cn1", "Percent Effect": -3.388}, {"smiles": "Cc1ccccc1CC(=O)N1C[C@H]2CC[C@@H]1CN(Cc1cccnc1)C2", "Percent Effect": 5.499}, {"smiles": "COCCN1CCN(Cc2ccncc2)c2ncccc2C1.O=C(O)C(F)(F)F.O=C(O)C(F)(F)F.O=C(O)C(F)(F)F", "Percent Effect": -7.245}, {"smiles": "CCOCCCNC(=O)c1cn(C(C)(C)C)c2ncccc12", "Percent Effect": 117.9}, {"smiles": "Cc1csc(CN2CCC[C@]3(C[C@@H](Oc4ccccn4)CO3)C2)n1.O=C(O)C(F)(F)F.O=C(O)C(F)(F)F", "Percent Effect": 133.6}, {"smiles": "Cc1cccc(CN2C[C@@H]3OCCN(S(=O)(=O)N(C)C)[C@@H]3C2)n1", "Percent Effect": 2.928}, {"smiles": "COC(=O)CNC(=O)c1cn(Cc2ccccc2F)nn1", "Percent Effect": 4.551}, {"smiles": "CC(C)CN1CCC2(COCc3cnc(-c4ccccc4)nc32)C1.O=C(O)C(F)(F)F", "note": "(stereo not given)", "Percent Effect": 105.5}, {"smiles": "Cn1cc(CN2C[C@@H]3[C@@H](C2)OCC(=O)N3Cc2ccncc2)cn1", "Percent Effect": -7.726}, {"smiles": "CC(Cn1ccnc1)NCc1ccc2nonc2c1", "note": "(stereo not given)", "Percent Effect": -7.482}, {"smiles": "CC(=O)N1CCOCC2(CCCNC2)C1", "note": "(stereo not given)", "Percent Effect": -30.9}, {"smiles": "Cc1cnc(N2CCC3(CCCCN3C)C2)nc1.O=C(O)C(F)(F)F", "note": "(stereo not given)", "Percent Effect": -23.72}, {"smiles": "CC(C)[C@@H]1CN(C(=O)C2(c3ccccc3)CCN(C)CC2)C[C@H]1C(=O)O", "Percent Effect": 1.772}, {"smiles": "O=C(Nc1cccnc1)[C@H]1CN(C2CCCC2)C[C@H]2OCC[C@@H]12.O=C(O)C(F)(F)F.O=C(O)C(F)(F)F", "Percent Effect": 2.861}, {"smiles": "CCCN1CCC(c2nc3ccc(C)cn3n2)CC1.O=C(O)C(F)(F)F", "Percent Effect": 104.2}, {"smiles": "NCC1(c2cccc(C(F)(F)F)c2)CC1", "Percent Effect": -45.72}, {"smiles": "COc1cc(N2CC[C@@H]3[C@@H](CC2)OCCN3CC2CC2)ncn1", "Percent Effect": 103}, {"smiles": "Cc1ccc(C(=O)N2C[C@@H]3CCCO[C@@H]3[C@H](N3CCCC3)C2)cn1.O=C(O)C(F)(F)F.O=C(O)C(F)(F)F", "Percent Effect": -21.68}, {"smiles": "CC(C)NC(=O)[C@@H]1C[C@H]2NCC[C@H]2O1.Cl", "Percent Effect": 109.5}, {"smiles": "CNc1ncccc1C(=O)N1CCN(C)C2(CCN(C)CC2)C1", "Percent Effect": -3.315}, {"smiles": "Cc1nc(CN2CCOC3(CCCC3)C2)no1", "Percent Effect": 71.5}, {"smiles": "O=C(O)C(F)(F)F.O=C(O)C(F)(F)F.O=C(O)C(F)(F)F.c1ccc(CN2CCCC3(CCN(Cc4cccs4)C3)C2)nc1", "note": "(stereo not given)", "Percent Effect": 118.7}, {"smiles": "CCCNC(=O)c1cn(C(C)(C)C)c2ncccc12", "Percent Effect": 115.3}, {"smiles": "CN(C)Cc1cncc2c1CCN(Cc1cnn(C)c1)C2.Cl.Cl.Cl", "Percent Effect": -9.802}, {"smiles": "Cc1oc(-c2ccco2)nc1CC(=O)N1CCN(CC(C)O)CC1", "note": "(stereo not given)", "Percent Effect": 16.55}]}]}
